What all share (conditions): 10 µM; exposure time: 3 h pre-incubation + 3 h imaging
The test system of test [1] is Danio rerio larvae (5 dpf). The test is described as follows: excitability (activity period 17 minus period 16, 1-s interval sound) minus DMSO control (percentage points); higher = more acoustic excitability than DMSO larvae. The method in brief:
(§1)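 Zebrafish larvae (wild-type, 5 dpf) were imaged every 6 s at 28.5 °C and tracked with Z-LaP Tracker after 3 h of compound exposure at 10 µM final, which continued for the 3 h of imaging. Only detections of at least 0.5 probability were kept, and larvae moving under 1% of the time were dropped. Behavioural measures are reported as the group mean minus the control mean in percentage points. Group size was 48 and control size was 844.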

In test [2] the test system is Danio rerio larvae (5 dpf). The test is described as follows: combined optomotor response (time in upper well half, down vs up moving lines, periods 7-14) minus DMSO control (percentage points); higher = stronger optomotor response than DMSO larvae.
The subject of test [3] is Danio rerio larvae (5 dpf). Description: 1-h baseline activity (% time moving, periods 1-6) minus DMSO control (percentage points); higher = more locomotor activity than DMSO larvae. Summed up:
as §1

Test [4] deals with Danio rerio larvae (5 dpf). Description: habituation (activity change first vs second 5 min of 1-s interval sound, period 17) minus DMSO control (percentage points); higher = larger habituation measure than DMSO larvae. Summed up: as §1
Test [5] concerns Danio rerio larvae (5 dpf). The test is described as follows: startle (activity period 16 minus period 15, 20-s interval sound) minus DMSO control (percentage points); higher = stronger startle response than DMSO larvae. The method in brief: as §1

Counter-ions that a name gives are not always drawn.

`CCOC(=O)[C@H](CCc1ccccc1)N[C@H]1CCc2ccccc2N(CC(=O)O)C1=O` [Benazepril hydrochloride]: the excitability in test [1] stood at 0.927. The combined optomotor response in test [2] was 5.66.

As to `CS(=O)(=O)CCNCc1ccc(-c2ccc3ncnc(Nc4ccc(OCc5cccc(F)c5)c(Cl)c4)c3c2)o1` [Lapatinib], the excitability in test [1] stood at 15.5. Moreover, the combined optomotor response in test [2] is -2.06.

On to `CC1=Nc2ccc(Cl)cc2S(=O)(=O)N1` [Diazoxide], for which the 1-h baseline activity in test [3] was 7.2. Also, the combined optomotor response in test [2] turned out to be 2.18.

On to `CN1CCC[C@@H]1CCO[C@](C)(c1ccccc1)c1ccc(Cl)cc1` [Clemastine fumarate], for which the 1-h baseline activity in test [3] stood at 1.06. For the same compound, the combined optomotor response in test [2] is 7.99.

`O=C(O[C@@H]1C[C@@H]2C[C@H]3C[C@H](C1)N2CC3=O)c1c[nH]c2ccccc12` [Dolasetron mesylate]: in test [1], the excitability was determined as 10.3. For the same compound, the combined optomotor response in test [2] was -2.11.

For the compound `CC(C)c1ccc2oc3nc(N)c(C(=O)O)cc3c(=O)c2c1` [Amlexanox], the 1-h baseline activity in test [3] turned out to be 5.8. Besides, in test [2], the combined optomotor response was 4.64.

Regarding `CCCCC1=NC2(CCCC2)C(=O)N1Cc1ccc(-c2ccccc2-c2nnn[nH]2)cc1` [Irbesartan], in test [1], the excitability is -0.258. Besides, the combined optomotor response in test [2] is -4.91.

`CCCN(CCc1cccs1)[C@H]1CCc2c(O)cccc2C1` [Rotigotine hydrochloride]: the excitability in test [1] came to 13.6. In addition, the combined optomotor response in test [2] is -12.7.

In the case of `CC(C)Nc1cccnc1N1CCN(C(=O)c2cc3cc(NS(C)(=O)=O)ccc3[nH]2)CC1` [Delavirdine mesylate], in test [4], the habituation is -5.18. For the same compound, the combined optomotor response in test [2] is -0.694.

On to `C[C@H]1C[C@@H]2[C@H]([C@@H](O)C[C@@]3(C)[C@H]2CC[C@]3(O)C(=O)CO)[C@@]2(C)C=CC(=O)C=C12` [Methylprednisolone], for which, in test [1], the excitability is 1.52. Besides, in test [2], the combined optomotor response came to 8.85.

Consider `Nc1ncn([C@H]2C[C@H](O)[C@@H](CO)O2)c(=O)n1` [Decitabine], for which the excitability in test [1] amounted to 8.23. In test [2], the combined optomotor response came to 3.77.

Regarding `OC(CNCC(O)C1CCc2cc(F)ccc2O1)C1CCc2cc(F)ccc2O1` (stereo not given) [Nebivolol hydrochloride], the 1-h baseline activity in test [3] is -2.33. In addition, in test [2], the combined optomotor response is -9.95.

On to `CCC(C)(C)C(=O)O[C@H]1C[C@@H](C)C=C2C=C[C@H](C)[C@H](CC[C@@H]3C[C@@H](O)CC(=O)O3)[C@H]21` [Simvastatin], for which the 1-h baseline activity in test [3] was 6.15.

In the case of `C[C@]12CC[C@@H]3c4ccc(O)cc4C[C@@H](CCCCCCCCC[S+]([O-])CCCC(F)(F)C(F)(F)F)[C@H]3[C@@H]1CC[C@@H]2O` (stereo not given in full), in test [3], the 1-h baseline activity worked out at 8.32. The combined optomotor response in test [2] worked out at 2.46.

Take `Cc1ccc(NC(=O)c2ccc(CN3CCN(C)CC3)cc2)cc1Nc1nccc(-c2cccnc2)n1` [Imatinib mesylate]: the 1-h baseline activity in test [3] was -13.5. Besides, the excitability in test [1] is 13.3.

Turning to `CCOc1nc2cccc(C(=O)O)c2n1Cc1ccc(-c2ccccc2-c2noc(=O)[nH]2)cc1` [Azilsartan], in test [1], the excitability was found to be 4.01. In test [2], the combined optomotor response worked out at 0.518.

As for `CCOc1nc2cccc(C(=O)O)c2n1Cc1ccc(-c2ccccc2-c2nnn[nH]2)cc1` [Candesartan], the 1-h baseline activity in test [3] came out at 2.98. Besides, the combined optomotor response in test [2] stood at 7.2.

Take `O=C(O)CCCc1ccccc1` [Sodium 4-Phenylbutyrate]: the habituation in test [4] is -2.16. Further, the combined optomotor response in test [2] came out at 4.62.

For the compound `CCOC(=O)N1CCC(=C2c3ccc(Cl)cc3CCc3cccnc32)CC1` [Loratidine], in test [4], the habituation was -7.35.

As to `COc1cc2nc(N3CCN(C(=O)C4COc5ccccc5O4)CC3)nc(N)c2cc1OC` (stereo not given) [Doxazosin mesylate], in test [3], the 1-h baseline activity was -6.93. Besides, in test [4], the habituation turned out to be 0.55. Also, the combined optomotor response in test [2] is -3.96.

Turning to `CC(C)N(CCCCOCC(=O)NS(C)(=O)=O)c1cnc(-c2ccccc2)c(-c2ccccc2)n1` [Selexipag], in test [3], the 1-h baseline activity was determined as 1.65. In addition, the excitability in test [1] amounted to 5.98. Besides, in test [4], the habituation is -0.762. Also, in test [2], the combined optomotor response is 4.06.

On to `NC(=O)N1c2ccccc2C=Cc2ccccc21` [Carbamazepine], for which the habituation in test [4] was determined as 2.97. Further, in test [2], the combined optomotor response amounted to 6.15.

As to `CN(CCOc1ccc(CC2SC(=O)NC2=O)cc1)c1ccccn1` (stereo not given) [Rosiglitazone], in test [1], the excitability stood at 17.9. Further, the combined optomotor response in test [2] came to 3.93.

Turning to `CCCCC(=O)N(Cc1ccc(-c2ccccc2-c2nnn[nH]2)cc1)[C@H](C(=O)O)C(C)C` [Valsartan], the startle in test [5] came out at 0.232. Moreover, the combined optomotor response in test [2] stood at 7.07.

For `CO[C@H]1/C=C/O[C@@]2(C)Oc3c(C)c(O)c4c(O)c(c5c(nc6cc(C)ccn65)c4c3C2=O)NC(=O)/C(C)=C\C=C\[C@H](C)[C@H](O)[C@@H](C)[C@@H](O)[C@@H](C)[C@H](OC(C)=O)[C@@H]1C` [Rifaximin], the habituation in test [4] was -3.24. Also, the combined optomotor response in test [2] was 2.32.

`CCOC(=O)C1=C(C)NC(C)=C(C(=O)OC)C1c1cccc(Cl)c1Cl` (stereo not given) [Felodipine]: the 1-h baseline activity in test [3] is -15.3.

For the compound `CCCCc1nc(Cl)c(CO)n1Cc1ccc(-c2ccccc2-c2nnn[nH]2)cc1` [Losartan potassium], in test [1], the excitability turned out to be 6.79. The habituation in test [4] is 1.01. Further, the combined optomotor response in test [2] is -0.522.

The values are drawn from the supplement of paper PMC9950053.
